# An excerpt weighted towards active compounds, which were near 3.6% of everything screened.
# Peg3 promoter – inhibitors of Peg3 promoter. HeLa PEG-Prom luciferase reporter, luminescence, overnight. actives 1.7% (n = 360,000). inhibition, % at 20 µM;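 active means inhibition of at least 50% at 20 µM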
# KKLEB cytotox – CF airway cell cytotoxicity counter-screen. KKLEB CF airway cells viability, ATPlite luminescence, overnight; active compounds read low; cells stimulated with P. aeruginosa culture filtrate. activity change (cytotoxicity), % at 5 µM. actives 0.36% (n = 360,000). AID 602141;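 active means corrected activity change at or below -50% at 5 µM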
# CF NFkB inh – blocks PAF-induced NF-kB reporter in cystic fibrosis cells; actives 0.86% (n = 360,000); KKLEB NF-kB-GFP reporter, GFP fluorescence overnight; inhibition, % at 5 µM;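 active means at least 50% inhibition at 5 µM, scaled per plate between neutral and stimulator controls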;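 further: PAF is a Pseudomonas aeruginosa culture filtrate used as stimulus; plate controls were PAF-stimulated DMSO wells for no effect and unstimulated DMSO wells for full effect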
# HSP90 inh – blocks HSP90-mediated luciferase refolding in reticulocyte lysate | Rabbit reticulocyte lysate, luciferase refolding luminescence, 3 h | inhibition, % at 5.6 µM | actives 0.91% (n = 290,000) | AID 1789;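 active means inhibition above the screen-wide mean plus 3 SD, computed separately per campaign, cut at about 16% in these data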;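 further: 0% = DMSO wells and 100% = 60 µM geldanamycin wells; inhibitors lower the luminescence because luciferase stays unfolded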
# Mdm2-MdmX inh – inhibitors of human Mdm2/MdmX interaction | O15151+Q00987 | SaOS-2 split-luciferase Mdm2/MdmX complementation, luminescence | inhibition, % at 8 µM | actives 3% (n = 330,000);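 active means inhibition of at least 50% at 8 µM in the primary screen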
# LGR2 inh – inhibitors of bursicon-induced Drosophila LGR2 receptor cAMP signaling; HEK293 LGR2, CRE-luciferase, bursicon-stimulated, 4 h; inhibition, % at 9.99 µM; actives 0.35% (n = 380,000);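 active means drop in luminescence signal, shown as inhibition above about 50% in the replicate tests, limit read from the data, passing the limit was not always enough; inconclusive means probably only some replicates passing the limit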;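 further: agonist challenge used bursicon conditioned medium at about half maximal strength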
# Numbers without * were called inactive; ? = inconclusive; / = no result shown; ! = repeats disagree.
SMILES,Peg3 promoter,KKLEB cytotox,CF NFkB inh,HSP90 inh,Mdm2-MdmX inh,LGR2 inh
O=C(Nc1ccc(S(=O)(=O)NC2=NCCCCC2)cc1)c1ccc(Cl)c([N+](=O)[O-])c1,-3.2,-2.6,0.5,/,40.0,7.7
NC(Cc1ccc(Cl)cc1)c1csc(NC(=O)Nc2ccccc2-c2ccccc2)n1 (configuration not stated),89.6*,-33.6,33.0,/,/,-6.7
C[C@H](CO)N1C[C@H](C)[C@H](CN(C)S(=O)(=O)c2ccccc2)OCCCC[C@H](C)Oc2ccc(NS(=O)(=O)c3ccc(F)cc3)cc2C1=O,/,/,/,/,/,-13.0
CN(CC(=O)Nc1ccccc1Cl)C(=O)COC(=O)c1ccc(S(=O)(=O)C(F)F)cc1,-3.8,-15.9,14.1,/,-2.2,1.3
CCOC(=O)CC1C(=O)NCCN1c1nc2ccc(C)cn2c(=O)c1/C=C1\SC(=S)N(CC(C)C)C1=O (configuration not stated),37.0,-2.8,-125.9,2.4,36.1,/
CCCCn1c(NS(=O)(=O)c2ccccc2)c(S(=O)(=O)c2ccc(C)cc2)c2nc3ccccc3nc21,25.7,1.5,-10.7,16.2*,/,/
C[C@H](CO)N1C[C@H](C)[C@H](CN(C)S(=O)(=O)c2ccc(F)cc2)Oc2ccc(NS(=O)(=O)c3cccs3)cc2C1=O,/,/,/,/,/,6.3
C/C=C/c1ccc2c(c1)O[C@H](CN(C)S(=O)(=O)c1ccc(C)cc1)[C@H](C)CN([C@H](C)CO)S2(=O)=O,/,/,/,/,/,-0.5
CC(C)NC(=O)N(C)C[C@@H]1Oc2ncc(-c3ccccc3F)cc2C(=O)N([C@@H](C)CO)C[C@@H]1C,/,/,/,/,/,-2.2
COc1ccccc1C#Cc1ccc([C@H]2[C@H](C#N)N(C(=O)C3CCCCC3)[C@H]2CO)cc1,/,/,/,/,/,82.6*
NC(Cc1ccc(Cl)cc1)c1csc(NC(=O)NCC2CCCCC2)n1 (configuration not stated),92.5*,-16.7,22.4,/,/,24.3
COc1cccc(C#Cc2ccc([C@@H]3[C@@H](CO)N(C(=O)C4CCC4)[C@H]3C#N)cc2)c1,/,/,/,/,/,99.9*
CCN(CC)CCCNC(=O)CSc1c2c(nc3cc(Cl)ccc13)CCCC2,96.1*,-6.1,21.2,-2.4,9.9,3.9
CN1C[C@@H]2[C@H](c3ccccc31)[C@@H](CO)N2C(=O)Nc1ccc(F)cc1,/,/,/,/,/,-19.0
COc1ccc(NC(=O)CSc2nc3ccccc3c(=O)n2CCCN2CCC(C)CC2)c(OC)c1,69.2*,-13.4,16.9,2.8,34.0,39.0
Cn1cnc([N+](=O)[O-])c1S(=O)(=O)c1ccc(Cl)cc1,104.2*,6.7,-13.0,2.9,/,2.8
Cc1noc(C)c1NC(=O)Nc1ccc2c(c1)CC(=O)N([C@@H](C)CO)C[C@@H](C)[C@@H](CN(C)C(=O)Nc1ccc(C(F)(F)F)cc1)O2,/,/,/,/,/,19.9
O=C(c1cnccn1)N1CC[C@H]2[C@H](CO)Nc3ccc(C#Cc4cccnc4)cc3[C@H]21,/,/,/,/,/,-2.2
CN(C)Cc1nc2ccccc2c(=O)n1Cc1nc(-c2cccc([N+](=O)[O-])c2)cs1,13.9,-17.5,-4.7,4.4,35.5,-1.9
Nc1nc2ccc(OC(F)(F)F)cc2s1,-168.8,-55.8*,12.1,3.7,4.9,/
COc1ccc(-c2cc(C3CCN(Cc4ccc([N+](=O)[O-])cc4)CC3)[nH]n2)cc1,29.4,5.7,-5.0,-0.1,40.3,9.3
O=C(/C=C/Nc1ccc(F)cc1F)c1ccco1,-12.9,-57.6*,-10.0,4.5,-90.9,?
CCN(CC)CCNc1ccc(CO)c2oc3ccccc3c(=O)c12,7.0,-6.1,-36.8,/,/,-9.1
COc1ccc(S(=O)(=O)N2CCCCC2)cc1NC(=O)CN(Cc1ccco1)Cc1ccco1,53.9*,15.7,2.1,/,46.8,13.0
CCOCc1nnc(NC(=O)c2c(-c3ccccc3)noc2C)s1,12.4,2.0,-13.4,-0.6,13.4,7.1
SMILES,Peg3 promoter,KKLEB cytotox,CF NFkB inh,HSP90 inh,Mdm2-MdmX inh,LGR2 inh
O=C(Nc1ccccc1)N1C[C@H]2[C@@H](c3ccccc31)[C@H](CO)N2C(=O)Cc1ccccn1,/,/,/,/,/,-15.9
Cc1noc(C)c1S(=O)(=O)N(C)C[C@@H]1Oc2ccc(NS(=O)(=O)c3cn(C)cn3)cc2CC(=O)N([C@@H](C)CO)C[C@H]1C,/,/,/,/,/,6.6
CC(=O)N(C)C[C@H]1Oc2cc(-c3ccc(C#N)cc3)ccc2S(=O)(=O)N([C@H](C)CO)C[C@H]1C,/,/,/,/,/,5.5
O=C1C=C(NCCc2cc(Br)c(O)c(Br)c2)C(=O)c2ncccc21,92.8*,-33.2,76.3*,/,/,74.0*
O=C1C=CC(=O)N1CCCCCCCCCCN1C(=O)C=CC1=O,102.4*,-25.0,73.9*,/,/,12.3
COc1ccc(Nc2nc(-c3cccc(OC)c3O)nc3ccccc23)cc1,-45.3,25.3,-36.1,-0.5,37.5,-41.8
CCCN(C)C[C@@H]1OCCCC[C@H](C)Oc2ccc(NS(C)(=O)=O)cc2C(=O)N([C@@H](C)CO)C[C@H]1C,/,/,/,/,/,-0.4
COc1ccccc1N(CC(=O)NCCSCc1cccc(C)c1)S(=O)(=O)c1ccccc1,60.8*,-21.5,34.1,3.1,33.4,-1.1
CCCNC(=O)c1ccc2snnc2c1,5.9,0.7,11.2,-4.6,15.3,13.1
CCC1=NN(C(=O)c2ccc(C)cc2)C(O)(c2ccc(Br)cc2)C1 (configuration not stated),-18.5,9.0,0.1,-7.1,6.3,-12.1
N#C[C@H]1[C@H](c2ccc(C#Cc3ccccc3F)cc2)[C@H](CO)N1C(=O)C1CCC1,/,/,/,/,/,101.8*
CCCCC(=O)OCC(=O)C1(O)Cc2c(O)c3c(c(O)c2C(OC2CC(NC(=O)C(F)(F)F)C(O)C(C)O2)C1)C(=O)c1c(OC)cccc1C3=O (configuration not stated),74.3*,8.0,-197.0,/,/,-48.3
CCC(=O)N(C1=C(NC(C)C)C(=O)c2ccccc2C1=O)C(C)C,19.0,18.3,-9.9,-2.1,1.2,13.2
Cc1cc(C)n(/N=C/c2ccccc2O)c(=O)c1,-12.5,10.5,-0.2,-2.9,27.0,-5.0
CC(C)C[C@H]1CNC(=S)N1C[C@H]1CCCN1C[C@H](Cc1ccc(O)cc1)N1C[C@H](Cc2ccc(O)cc2)N(CC2CCCCCC2)C1=S,101.3*,-59.0*,70.9*,/,/,14.8
O=S1(=O)CCN(c2ccccc2CC(c2c[nH]c3ccccc23)c2c[nH]c3ccccc23)CC1,57.4*,15.2,7.4,/,/,5.0
Cc1ccc(N=C2NC(=O)/C(=C/c3cn(C)c4ccccc34)S2)cc1C,-5.0,0.2,53.2*,1.9,/,1.3
Cc1ccc(S(=O)(=O)N(C)C[C@H]2Oc3ccc(NC(=O)CCN4CCOCC4)cc3CC(=O)N([C@H](C)CO)C[C@H]2C)cc1,/,/,/,/,/,-18.2
COc1ccc(CN=C2NN=C(c3ccc(Cl)cc3)CS2)cc1,-39.1,-6.9,10.5,-2.6,-112.7,4.8
CN(C)CC(=O)N[C@@H]1C=C[C@H](CC(=O)NCCN2CCCCC2)O[C@H]1CO,/,/,/,/,/,5.1
CCN1CCN(Cc2ccc(NC(=O)c3ccc(C)c(NC(=O)c4cncc(-c5cccs5)c4)c3)cc2C(F)(F)F)CC1,99.4*,-85.3*,80.1*,/,/,/
CCCCC(=O)Nc1nc(C)c(-c2csc(Nc3ccccc3OC)n2)s1,7.6,-5.9,-7.3,3.0,26.1,-19.9
N#CCSc1nc2cc(C(=O)N3CCC(C(N)=O)CC3)ccc2c2nc3ccccc3n12,10.7,-25.5,67.5*,-0.4,38.9,/

# From PubChem BioAssay
